# Source: the OligoGym collection
# Molecular target: GABRA1
# Assay: pooled miR-30 sensor sort-seq; sequence = guide strand
# Details: shRNA
# Further: reference of the scale not given here.
row,Sequence,sensor-assay potency score (higher = more potent)
1,TTAGACGTGATCCATCTTCTGC,-0.591
2,TATTTATCTCTAAAACATCTGG,-0.271
3,TTAGTGAAATAGTTTACTGTGG,-0.522
4,TACATCTATTGTATATTCCATA,-0.691
5,TTGTCCAAGAAGGTCATACTGG,-0.186
6,TATATCATTGGATAGCAGCTTT,-0.213
7,TTGTGAGAGAATCACTGTCATT,-1.6
8,TTTTCTTGTATCTTTGAACCAT,0.355
9,TTAACAACATTCCAACAGCTAA,-1.39
10,TAAACAACTTCTGCTCTTGTAT,-0.033
11,TCTTCTGCTACAACCACTGAGC,-0.0993
